What all share (test): DAPPL (digital affinity profiling via proximity ligation, sequencing); 10 mM Tris-HCl pH 7.5, 50 mM NaCl, 1 mM DTT, 4% glycerol, room temperature, 30 min; GST-TFs on glutathione beads, 16-mer random dsDNA library, 0.1% formaldehyde crosslink after washing; high values mean tight binding
Experiment [1] concerns the target T1, FLI1 (Homo sapiens, UniProt Q01543 1-452).
T1 sequence: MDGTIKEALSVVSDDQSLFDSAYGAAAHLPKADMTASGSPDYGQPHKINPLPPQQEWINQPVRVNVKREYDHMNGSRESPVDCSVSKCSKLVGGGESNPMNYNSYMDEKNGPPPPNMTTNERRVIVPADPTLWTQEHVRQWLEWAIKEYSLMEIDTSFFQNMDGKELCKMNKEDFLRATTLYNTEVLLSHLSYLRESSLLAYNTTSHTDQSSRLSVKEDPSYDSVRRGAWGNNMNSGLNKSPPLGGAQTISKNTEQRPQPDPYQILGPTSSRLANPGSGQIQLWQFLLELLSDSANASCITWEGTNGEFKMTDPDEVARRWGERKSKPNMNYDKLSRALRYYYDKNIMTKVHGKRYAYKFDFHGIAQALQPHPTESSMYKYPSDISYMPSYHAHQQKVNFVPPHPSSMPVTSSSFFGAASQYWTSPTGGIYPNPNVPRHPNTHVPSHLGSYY
The note with it: protein: recombinant; tags: N-terminal GST; dsDNA, one strand shown. The gist of the method:
(§1)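 Binding signal is given per hexamer as its read frequency for a factor divided by its frequency in the tag-only sample. GST-fused human transcription factors were expressed in yeast, captured on glutathione beads, barcoded with DNA and pooled with that sample, then incubated with 200 nmole of a 16-mer random double-stranded DNA library in Tris/NaCl/DTT/glycerol buffer for 30 min at room temperature. The pools were then washed, crosslinked, proximity-ligated, amplified by PCR and sequenced on an Illumina NextSeq500.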

The target in experiment [2] is T2, ELK1 (Homo sapiens, UniProt P19419 1-428).
T2 sequence: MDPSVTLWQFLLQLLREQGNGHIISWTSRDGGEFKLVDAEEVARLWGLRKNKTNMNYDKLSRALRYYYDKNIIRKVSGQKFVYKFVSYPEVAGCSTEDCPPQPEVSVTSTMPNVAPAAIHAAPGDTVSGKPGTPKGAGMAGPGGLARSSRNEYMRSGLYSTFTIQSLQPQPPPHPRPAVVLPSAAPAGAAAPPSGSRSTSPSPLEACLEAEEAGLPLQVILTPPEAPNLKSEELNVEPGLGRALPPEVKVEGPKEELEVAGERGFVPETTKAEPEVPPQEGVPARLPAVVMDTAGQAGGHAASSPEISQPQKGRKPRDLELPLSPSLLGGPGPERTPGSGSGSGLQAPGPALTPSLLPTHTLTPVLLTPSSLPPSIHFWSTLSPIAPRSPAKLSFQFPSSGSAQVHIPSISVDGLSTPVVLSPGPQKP
The note with it: protein: recombinant; tags: N-terminal GST; dsDNA, one strand shown. A digest of the protocol:
as §1

Experiment [3] concerns the target T3, GABPA (Homo sapiens, UniProt Q06546 1-454).
T3 sequence: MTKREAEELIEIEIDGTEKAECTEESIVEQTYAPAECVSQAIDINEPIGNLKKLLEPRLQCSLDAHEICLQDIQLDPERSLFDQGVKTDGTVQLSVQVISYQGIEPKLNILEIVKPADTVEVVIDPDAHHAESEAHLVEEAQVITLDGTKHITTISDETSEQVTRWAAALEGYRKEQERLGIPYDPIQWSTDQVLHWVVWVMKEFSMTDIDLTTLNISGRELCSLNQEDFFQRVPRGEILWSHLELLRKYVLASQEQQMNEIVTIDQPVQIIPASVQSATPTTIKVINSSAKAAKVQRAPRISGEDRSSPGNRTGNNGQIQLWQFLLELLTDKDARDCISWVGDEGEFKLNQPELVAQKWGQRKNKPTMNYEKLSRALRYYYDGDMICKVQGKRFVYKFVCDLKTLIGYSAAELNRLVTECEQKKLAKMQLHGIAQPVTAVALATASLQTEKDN
As to conditions: protein: recombinant; tags: N-terminal GST; dsDNA, one strand shown. The gist of the method: as §1

Experiment [4] deals with T4, ERG (Homo sapiens, UniProt P11308 1-479).
T4 sequence: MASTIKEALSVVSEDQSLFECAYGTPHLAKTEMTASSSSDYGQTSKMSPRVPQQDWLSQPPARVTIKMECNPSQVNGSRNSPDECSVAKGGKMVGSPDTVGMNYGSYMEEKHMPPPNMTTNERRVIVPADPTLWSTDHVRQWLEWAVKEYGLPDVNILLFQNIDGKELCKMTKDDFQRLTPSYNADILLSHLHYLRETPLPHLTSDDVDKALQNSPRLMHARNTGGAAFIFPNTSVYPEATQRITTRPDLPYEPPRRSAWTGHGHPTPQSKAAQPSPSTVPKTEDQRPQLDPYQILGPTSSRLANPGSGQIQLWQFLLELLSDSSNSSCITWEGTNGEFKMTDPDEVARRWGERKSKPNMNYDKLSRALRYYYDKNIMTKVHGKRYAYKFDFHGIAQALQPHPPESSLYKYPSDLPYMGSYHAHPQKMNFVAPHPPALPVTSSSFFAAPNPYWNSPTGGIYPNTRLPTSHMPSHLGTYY
The note with it: protein: recombinant; tags: N-terminal GST; dsDNA, one strand shown. The gist of the method: as §1

The target of experiment [5] is ELF1 (Homo sapiens, UniProt P32519 1-619). The note with it: protein: recombinant; tags: N-terminal GST; dsDNA, one strand shown. The gist of the method:
as §1

For experiment [6], the target named is T5, EHF (Homo sapiens, UniProt Q9NZC4 1-300).
T5 sequence: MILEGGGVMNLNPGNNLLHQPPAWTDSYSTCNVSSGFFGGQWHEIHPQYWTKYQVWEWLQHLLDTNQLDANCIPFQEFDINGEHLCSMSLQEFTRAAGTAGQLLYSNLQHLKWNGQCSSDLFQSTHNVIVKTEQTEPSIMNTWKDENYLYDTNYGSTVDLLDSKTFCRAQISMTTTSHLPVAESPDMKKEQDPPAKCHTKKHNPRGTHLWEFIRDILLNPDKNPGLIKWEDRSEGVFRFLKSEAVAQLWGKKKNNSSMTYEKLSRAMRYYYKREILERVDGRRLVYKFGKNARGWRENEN
The note with it: protein: recombinant; tags: N-terminal GST; dsDNA, one strand shown. The gist of the method:
as §1

For experiment [7], the target named is SPI1 (Homo sapiens, UniProt P17947 1-270). As to conditions: protein: recombinant; tags: N-terminal GST; dsDNA, one strand shown. The gist of the method:
as §1

For experiment [8], the target named is SPIB (Homo sapiens, UniProt Q01892 1-262). The note with it: protein: recombinant; tags: N-terminal GST; dsDNA, one strand shown. The gist of the method:
as §1

Experiment [9] has as its target T6, ELK3 (Homo sapiens, UniProt P41970 1-407).
T6 sequence: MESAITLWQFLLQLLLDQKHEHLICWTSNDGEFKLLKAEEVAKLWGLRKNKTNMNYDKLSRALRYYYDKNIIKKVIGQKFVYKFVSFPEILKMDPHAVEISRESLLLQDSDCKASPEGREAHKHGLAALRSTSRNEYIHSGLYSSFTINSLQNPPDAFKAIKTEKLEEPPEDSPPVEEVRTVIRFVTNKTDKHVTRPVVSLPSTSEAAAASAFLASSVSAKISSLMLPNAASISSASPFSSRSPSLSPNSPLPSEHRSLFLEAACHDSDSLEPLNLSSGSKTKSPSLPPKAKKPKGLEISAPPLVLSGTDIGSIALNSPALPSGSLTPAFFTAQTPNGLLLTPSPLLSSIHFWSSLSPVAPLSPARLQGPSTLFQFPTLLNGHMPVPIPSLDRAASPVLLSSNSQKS
The note with it: protein: recombinant; tags: N-terminal GST; dsDNA, one strand shown. A digest of the protocol: as §1

In experiment [10] the target is T7, FEV (Homo sapiens, UniProt Q99581 1-238).
T7 sequence: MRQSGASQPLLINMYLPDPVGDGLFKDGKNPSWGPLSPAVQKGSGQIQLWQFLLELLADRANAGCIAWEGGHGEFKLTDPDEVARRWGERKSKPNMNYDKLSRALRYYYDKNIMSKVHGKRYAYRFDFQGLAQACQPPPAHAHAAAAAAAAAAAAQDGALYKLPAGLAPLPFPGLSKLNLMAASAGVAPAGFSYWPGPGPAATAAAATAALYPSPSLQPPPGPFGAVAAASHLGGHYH
As to conditions: protein: recombinant; tags: N-terminal GST; dsDNA, one strand shown. A digest of the protocol: as §1

Experiment [11] deals with ETV5 (Homo sapiens, UniProt P41161 1-510). As to conditions: protein: recombinant; tags: N-terminal GST; dsDNA, one strand shown. The gist of the method:
as §1

The target in experiment [12] is HSF1 (Homo sapiens, UniProt Q00613 1-529). The note with it: protein: recombinant; tags: N-terminal GST; chain copies: 3; dsDNA, one strand shown. A digest of the protocol: as §1
For experiment [13], the target named is T8, SPIC (Homo sapiens, UniProt Q8N5J4 1-248).
T8 sequence: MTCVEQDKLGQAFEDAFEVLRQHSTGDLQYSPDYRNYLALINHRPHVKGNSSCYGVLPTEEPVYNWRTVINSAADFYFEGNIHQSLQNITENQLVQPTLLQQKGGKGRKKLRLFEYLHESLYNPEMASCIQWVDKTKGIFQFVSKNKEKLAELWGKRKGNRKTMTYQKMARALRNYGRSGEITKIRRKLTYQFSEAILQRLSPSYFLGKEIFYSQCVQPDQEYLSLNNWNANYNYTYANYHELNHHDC
The note with it: protein: recombinant; tags: N-terminal GST; dsDNA, one strand shown. A digest of the protocol: as §1

Experiment [14] concerns the target ELF4 (Homo sapiens, UniProt Q99607 1-663). As to conditions: protein: recombinant; tags: N-terminal GST; dsDNA, one strand shown. A digest of the protocol: as §1
The target of experiment [15] is T9, ELK4 (Homo sapiens, UniProt P28324-2 1-405).
T9 sequence: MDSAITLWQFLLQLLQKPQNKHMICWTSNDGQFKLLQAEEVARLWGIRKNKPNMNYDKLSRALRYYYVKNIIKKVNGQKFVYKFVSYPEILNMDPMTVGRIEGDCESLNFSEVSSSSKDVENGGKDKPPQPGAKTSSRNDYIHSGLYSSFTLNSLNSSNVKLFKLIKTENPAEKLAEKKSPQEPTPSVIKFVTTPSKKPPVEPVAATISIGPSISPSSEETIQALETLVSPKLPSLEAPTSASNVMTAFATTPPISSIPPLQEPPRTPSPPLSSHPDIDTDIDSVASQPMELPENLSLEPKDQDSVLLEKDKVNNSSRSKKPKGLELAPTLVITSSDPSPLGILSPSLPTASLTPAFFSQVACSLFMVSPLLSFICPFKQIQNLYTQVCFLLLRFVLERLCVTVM
The note with it: protein: recombinant; tags: N-terminal GST; dsDNA, one strand shown. The gist of the method: as §1

Experiment [16] has as its target T10, ETV2 (Homo sapiens, UniProt O00321 1-342).
T10 sequence: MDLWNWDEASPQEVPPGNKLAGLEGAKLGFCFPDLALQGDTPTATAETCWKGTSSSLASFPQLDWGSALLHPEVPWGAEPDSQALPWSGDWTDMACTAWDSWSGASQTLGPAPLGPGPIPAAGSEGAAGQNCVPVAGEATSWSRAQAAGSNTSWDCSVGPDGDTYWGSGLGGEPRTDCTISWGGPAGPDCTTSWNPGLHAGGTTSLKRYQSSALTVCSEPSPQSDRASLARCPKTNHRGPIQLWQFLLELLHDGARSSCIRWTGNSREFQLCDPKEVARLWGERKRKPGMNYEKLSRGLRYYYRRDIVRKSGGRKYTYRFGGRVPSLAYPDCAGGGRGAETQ
As to conditions: protein: recombinant; tags: N-terminal GST; dsDNA, one strand shown. The gist of the method:
as §1

For experiment [17], the target named is T11, ELF3 (Homo sapiens, UniProt P78545 1-371).
T11 sequence: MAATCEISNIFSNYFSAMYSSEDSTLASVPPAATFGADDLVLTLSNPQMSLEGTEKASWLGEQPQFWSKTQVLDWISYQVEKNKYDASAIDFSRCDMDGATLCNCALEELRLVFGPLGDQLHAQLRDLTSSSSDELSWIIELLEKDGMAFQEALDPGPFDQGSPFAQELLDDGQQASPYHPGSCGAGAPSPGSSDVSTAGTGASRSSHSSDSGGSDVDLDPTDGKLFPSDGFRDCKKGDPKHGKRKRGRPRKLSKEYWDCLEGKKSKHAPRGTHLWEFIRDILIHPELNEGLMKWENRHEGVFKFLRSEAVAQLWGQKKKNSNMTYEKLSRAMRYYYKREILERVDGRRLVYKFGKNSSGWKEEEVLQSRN
As to conditions: protein: recombinant; tags: N-terminal GST; dsDNA, one strand shown. The gist of the method:
as §1

Experiment [18] deals with CRX (Homo sapiens, UniProt O43186 1-299). The note with it: protein: recombinant; tags: N-terminal GST; dsDNA, one strand shown. A digest of the protocol: as §1
Experiment [19] deals with ETV1 (Homo sapiens, UniProt P50549 1-477). The note with it: protein: recombinant; tags: N-terminal GST; dsDNA, one strand shown. A digest of the protocol:
as §1

Chain of ELF1 (P32519 whole entry): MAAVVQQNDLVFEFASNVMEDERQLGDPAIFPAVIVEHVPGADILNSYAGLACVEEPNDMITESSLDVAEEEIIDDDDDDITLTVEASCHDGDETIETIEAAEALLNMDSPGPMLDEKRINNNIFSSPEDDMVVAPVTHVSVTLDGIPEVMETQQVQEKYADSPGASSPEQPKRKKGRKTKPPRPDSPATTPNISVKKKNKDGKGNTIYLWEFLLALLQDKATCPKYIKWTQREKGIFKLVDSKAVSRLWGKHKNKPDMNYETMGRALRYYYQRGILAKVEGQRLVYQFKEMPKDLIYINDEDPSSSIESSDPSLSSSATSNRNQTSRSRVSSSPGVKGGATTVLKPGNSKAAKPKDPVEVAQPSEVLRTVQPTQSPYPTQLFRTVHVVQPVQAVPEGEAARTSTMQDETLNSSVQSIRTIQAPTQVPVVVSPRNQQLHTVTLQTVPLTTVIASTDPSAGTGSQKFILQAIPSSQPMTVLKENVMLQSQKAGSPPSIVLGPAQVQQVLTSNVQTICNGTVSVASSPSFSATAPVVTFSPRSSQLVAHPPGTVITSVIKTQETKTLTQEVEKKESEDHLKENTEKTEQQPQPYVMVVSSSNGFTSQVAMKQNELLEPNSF
Chain of ETV1 (P50549 whole entry): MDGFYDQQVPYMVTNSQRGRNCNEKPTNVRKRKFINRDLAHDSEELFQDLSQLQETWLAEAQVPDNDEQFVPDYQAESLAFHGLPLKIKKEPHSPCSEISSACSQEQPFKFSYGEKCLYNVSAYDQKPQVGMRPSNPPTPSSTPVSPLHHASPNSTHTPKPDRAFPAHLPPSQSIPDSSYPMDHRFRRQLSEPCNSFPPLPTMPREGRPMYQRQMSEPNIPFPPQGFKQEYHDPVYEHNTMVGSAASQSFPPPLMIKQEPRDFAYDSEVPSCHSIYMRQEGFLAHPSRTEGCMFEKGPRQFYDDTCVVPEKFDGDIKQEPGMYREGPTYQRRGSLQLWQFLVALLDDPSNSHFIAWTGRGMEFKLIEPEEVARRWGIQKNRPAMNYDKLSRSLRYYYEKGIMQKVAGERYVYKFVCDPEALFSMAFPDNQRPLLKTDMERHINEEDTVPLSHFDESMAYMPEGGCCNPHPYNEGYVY
Chain of ETV5 (P41161 whole entry): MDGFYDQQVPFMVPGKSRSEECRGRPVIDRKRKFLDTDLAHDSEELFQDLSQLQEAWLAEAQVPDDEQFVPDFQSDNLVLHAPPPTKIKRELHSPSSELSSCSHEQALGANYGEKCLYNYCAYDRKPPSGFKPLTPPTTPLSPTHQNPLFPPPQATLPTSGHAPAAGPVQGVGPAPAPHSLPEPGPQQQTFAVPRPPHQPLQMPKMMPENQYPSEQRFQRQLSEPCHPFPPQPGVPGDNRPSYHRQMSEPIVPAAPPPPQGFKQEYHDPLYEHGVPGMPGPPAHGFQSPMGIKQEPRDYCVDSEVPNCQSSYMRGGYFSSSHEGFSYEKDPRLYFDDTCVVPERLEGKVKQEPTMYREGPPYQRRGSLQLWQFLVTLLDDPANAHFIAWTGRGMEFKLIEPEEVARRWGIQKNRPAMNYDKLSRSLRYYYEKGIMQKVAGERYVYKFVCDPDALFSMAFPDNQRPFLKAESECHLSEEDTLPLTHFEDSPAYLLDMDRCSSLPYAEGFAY
Chain of ELF4 (Q99607 whole entry): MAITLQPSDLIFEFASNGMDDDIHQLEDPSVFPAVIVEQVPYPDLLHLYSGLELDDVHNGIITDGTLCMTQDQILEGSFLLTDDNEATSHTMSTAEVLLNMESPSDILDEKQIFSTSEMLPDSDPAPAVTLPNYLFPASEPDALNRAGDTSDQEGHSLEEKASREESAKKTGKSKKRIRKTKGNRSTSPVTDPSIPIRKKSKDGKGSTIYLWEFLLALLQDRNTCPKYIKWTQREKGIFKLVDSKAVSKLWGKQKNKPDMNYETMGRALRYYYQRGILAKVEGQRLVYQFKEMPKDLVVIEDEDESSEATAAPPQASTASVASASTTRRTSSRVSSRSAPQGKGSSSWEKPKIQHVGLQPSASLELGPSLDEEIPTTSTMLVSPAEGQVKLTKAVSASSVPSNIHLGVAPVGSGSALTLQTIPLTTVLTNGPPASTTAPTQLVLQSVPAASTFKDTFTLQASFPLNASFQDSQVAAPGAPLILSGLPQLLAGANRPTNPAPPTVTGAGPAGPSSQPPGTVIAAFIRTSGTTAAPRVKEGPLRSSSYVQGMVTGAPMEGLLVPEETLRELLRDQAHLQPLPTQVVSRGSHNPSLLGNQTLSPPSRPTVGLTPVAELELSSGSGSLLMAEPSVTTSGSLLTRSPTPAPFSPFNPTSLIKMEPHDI
Chain of HSF1 (Q00613 whole entry): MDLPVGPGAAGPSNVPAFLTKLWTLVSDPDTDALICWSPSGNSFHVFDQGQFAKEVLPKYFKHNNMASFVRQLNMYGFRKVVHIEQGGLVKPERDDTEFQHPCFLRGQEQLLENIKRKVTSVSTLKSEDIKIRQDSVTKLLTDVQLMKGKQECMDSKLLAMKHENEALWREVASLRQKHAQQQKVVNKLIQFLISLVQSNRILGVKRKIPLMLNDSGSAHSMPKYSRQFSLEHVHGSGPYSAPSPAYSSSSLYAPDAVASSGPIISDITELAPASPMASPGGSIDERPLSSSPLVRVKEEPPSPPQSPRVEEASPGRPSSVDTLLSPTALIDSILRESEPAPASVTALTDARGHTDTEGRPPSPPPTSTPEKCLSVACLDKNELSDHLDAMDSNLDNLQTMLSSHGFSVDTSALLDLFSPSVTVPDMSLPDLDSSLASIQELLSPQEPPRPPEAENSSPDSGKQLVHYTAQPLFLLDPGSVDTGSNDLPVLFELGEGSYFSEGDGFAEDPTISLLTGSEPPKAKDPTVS
Chain of SPIB (Q01892 whole entry): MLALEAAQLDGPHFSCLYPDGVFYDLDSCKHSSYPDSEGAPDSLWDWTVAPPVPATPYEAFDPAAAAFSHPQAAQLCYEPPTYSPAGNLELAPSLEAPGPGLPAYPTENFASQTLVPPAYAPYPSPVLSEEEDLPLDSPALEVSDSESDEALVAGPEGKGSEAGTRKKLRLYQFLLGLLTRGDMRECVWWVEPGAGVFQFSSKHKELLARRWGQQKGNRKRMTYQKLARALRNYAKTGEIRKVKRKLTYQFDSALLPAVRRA
Chain of CRX (O43186 whole entry): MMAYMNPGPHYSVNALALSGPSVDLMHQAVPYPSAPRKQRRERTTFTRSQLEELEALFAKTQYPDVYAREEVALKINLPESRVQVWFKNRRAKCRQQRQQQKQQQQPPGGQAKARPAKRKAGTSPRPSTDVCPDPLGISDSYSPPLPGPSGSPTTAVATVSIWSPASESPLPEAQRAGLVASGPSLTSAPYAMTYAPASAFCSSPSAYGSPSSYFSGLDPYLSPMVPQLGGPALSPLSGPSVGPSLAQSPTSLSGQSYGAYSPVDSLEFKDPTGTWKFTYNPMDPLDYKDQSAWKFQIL

As for GTATTC, the binding signal in experiment [1] is 1.33 fold enrichment (6-mer frequency, TF over GST control); in experiment [2], 1.17 fold enrichment (6-mer frequency, TF over GST control); in [3] it was 1.26 fold enrichment (6-mer frequency, TF over GST control); in experiment [4], 1.19 fold enrichment (6-mer frequency, TF over GST control); in experiment [5] it was 1.22 fold enrichment (6-mer frequency, TF over GST control); in [6], 1.27 fold enrichment (6-mer frequency, TF over GST control). Also, the binding signal was 1.31 fold enrichment (6-mer frequency, TF over GST control) in experiment [7]; 1.25 fold enrichment (6-mer frequency, TF over GST control) in experiment [8]; 1.3 fold enrichment (6-mer frequency, TF over GST control) in experiment [9]; 1.18 fold enrichment (6-mer frequency, TF over GST control) in experiment [10]; 1.32 fold enrichment (6-mer frequency, TF over GST control) in experiment [11]; 1.31 fold enrichment (6-mer frequency, TF over GST control) in [12]. Further, the binding signal in experiment [13] is 1.33 fold enrichment (6-mer frequency, TF over GST control); in experiment [14], 1.27 fold enrichment (6-mer frequency, TF over GST control); in experiment [15] it was 1.16 fold enrichment (6-mer frequency, TF over GST control); in experiment [16], 1.27 fold enrichment (6-mer frequency, TF over GST control); in [17], 1.31 fold enrichment (6-mer frequency, TF over GST control); in experiment [18] it was 1.13 fold enrichment (6-mer frequency, TF over GST control). Moreover, in [19], the binding signal was 1.22 fold enrichment (6-mer frequency, TF over GST control).

The record behind these values is article PMC7862700, “An all-to-all approach to the identification of sequence-specific readers for epigenetic DNA modifications on cytosine”.
